Molecules are shown by their SMILES.

Experiment [1] has as its target Tyrosine-protein kinase Fer (Homo sapiens) (UniProt P16591). The settings on record: at 10 µM.
The target of experiment [2] is Tyrosine-protein kinase Fes/Fps (Homo sapiens) (UniProt P07332). As to conditions: at 1 µM.
For experiment [3] the target is unchanged. As to conditions: at 10 µM.
Experiment [4] has as its target Tyrosine-protein kinase Fgr (Homo sapiens) (UniProt P09769). As to conditions: at 1 µM.
For experiment [5] the target is unchanged. The settings on record: at 10 µM.
The target of experiment [6] is Vascular endothelial growth factor receptor 1 (Homo sapiens) (UniProt P17948). As to conditions: at 1 µM.
The target is the same in experiment [7]. The settings on record: at 10 µM.
Experiment [8] concerns the target Receptor-type tyrosine-protein kinase FLT3 (Homo sapiens) (UniProt P36888). The settings on record: at 1 µM.
For experiment [9] the target is unchanged. The settings on record: at 10 µM.
Experiment [10] deals with Vascular endothelial growth factor receptor 3 (Homo sapiens) (UniProt P35916). As to conditions: at 1 µM.
Sequence of Vascular endothelial growth factor receptor 3 (Homo sapiens) (P35916 whole entry): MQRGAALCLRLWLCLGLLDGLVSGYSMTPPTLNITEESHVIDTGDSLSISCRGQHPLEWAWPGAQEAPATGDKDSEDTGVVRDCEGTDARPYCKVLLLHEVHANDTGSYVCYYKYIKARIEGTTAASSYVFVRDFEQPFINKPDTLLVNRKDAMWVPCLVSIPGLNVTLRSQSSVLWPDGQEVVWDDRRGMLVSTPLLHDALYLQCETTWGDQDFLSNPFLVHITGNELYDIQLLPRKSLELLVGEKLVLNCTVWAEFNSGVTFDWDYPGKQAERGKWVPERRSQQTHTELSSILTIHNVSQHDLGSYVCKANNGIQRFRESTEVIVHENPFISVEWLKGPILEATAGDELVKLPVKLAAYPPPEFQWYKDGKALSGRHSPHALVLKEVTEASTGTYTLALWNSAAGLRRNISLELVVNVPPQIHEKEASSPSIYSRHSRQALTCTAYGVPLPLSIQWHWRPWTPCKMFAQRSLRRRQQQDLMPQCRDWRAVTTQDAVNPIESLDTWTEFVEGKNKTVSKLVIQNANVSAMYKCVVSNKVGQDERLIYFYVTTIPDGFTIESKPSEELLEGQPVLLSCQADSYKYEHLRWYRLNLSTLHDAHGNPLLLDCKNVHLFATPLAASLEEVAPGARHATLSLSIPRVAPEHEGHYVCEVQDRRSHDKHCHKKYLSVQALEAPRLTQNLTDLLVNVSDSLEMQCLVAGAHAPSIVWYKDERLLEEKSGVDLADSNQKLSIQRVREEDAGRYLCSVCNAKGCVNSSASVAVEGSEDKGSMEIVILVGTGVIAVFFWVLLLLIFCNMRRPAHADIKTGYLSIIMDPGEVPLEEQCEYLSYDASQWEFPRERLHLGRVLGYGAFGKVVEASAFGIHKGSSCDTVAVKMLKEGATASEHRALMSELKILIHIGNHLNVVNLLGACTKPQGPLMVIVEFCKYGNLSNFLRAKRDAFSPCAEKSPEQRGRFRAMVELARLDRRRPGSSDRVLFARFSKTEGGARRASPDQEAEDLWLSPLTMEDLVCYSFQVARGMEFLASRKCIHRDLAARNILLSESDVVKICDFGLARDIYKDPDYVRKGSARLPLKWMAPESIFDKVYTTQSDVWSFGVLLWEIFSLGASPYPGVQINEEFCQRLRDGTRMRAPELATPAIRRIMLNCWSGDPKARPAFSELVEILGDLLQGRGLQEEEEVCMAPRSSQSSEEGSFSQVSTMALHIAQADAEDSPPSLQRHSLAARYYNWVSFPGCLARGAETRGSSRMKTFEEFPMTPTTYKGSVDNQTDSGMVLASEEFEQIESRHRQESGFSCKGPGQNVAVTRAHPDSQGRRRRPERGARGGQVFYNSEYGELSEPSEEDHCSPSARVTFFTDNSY
The target is the same in experiment [11]. As to conditions: at 10 µM.
Experiment [12] deals with Macrophage colony-stimulating factor 1 receptor (Homo sapiens) (UniProt P07333). As to conditions: at 1 µM.
Sequence of Macrophage colony-stimulating factor 1 receptor (Homo sapiens) (P07333 whole entry): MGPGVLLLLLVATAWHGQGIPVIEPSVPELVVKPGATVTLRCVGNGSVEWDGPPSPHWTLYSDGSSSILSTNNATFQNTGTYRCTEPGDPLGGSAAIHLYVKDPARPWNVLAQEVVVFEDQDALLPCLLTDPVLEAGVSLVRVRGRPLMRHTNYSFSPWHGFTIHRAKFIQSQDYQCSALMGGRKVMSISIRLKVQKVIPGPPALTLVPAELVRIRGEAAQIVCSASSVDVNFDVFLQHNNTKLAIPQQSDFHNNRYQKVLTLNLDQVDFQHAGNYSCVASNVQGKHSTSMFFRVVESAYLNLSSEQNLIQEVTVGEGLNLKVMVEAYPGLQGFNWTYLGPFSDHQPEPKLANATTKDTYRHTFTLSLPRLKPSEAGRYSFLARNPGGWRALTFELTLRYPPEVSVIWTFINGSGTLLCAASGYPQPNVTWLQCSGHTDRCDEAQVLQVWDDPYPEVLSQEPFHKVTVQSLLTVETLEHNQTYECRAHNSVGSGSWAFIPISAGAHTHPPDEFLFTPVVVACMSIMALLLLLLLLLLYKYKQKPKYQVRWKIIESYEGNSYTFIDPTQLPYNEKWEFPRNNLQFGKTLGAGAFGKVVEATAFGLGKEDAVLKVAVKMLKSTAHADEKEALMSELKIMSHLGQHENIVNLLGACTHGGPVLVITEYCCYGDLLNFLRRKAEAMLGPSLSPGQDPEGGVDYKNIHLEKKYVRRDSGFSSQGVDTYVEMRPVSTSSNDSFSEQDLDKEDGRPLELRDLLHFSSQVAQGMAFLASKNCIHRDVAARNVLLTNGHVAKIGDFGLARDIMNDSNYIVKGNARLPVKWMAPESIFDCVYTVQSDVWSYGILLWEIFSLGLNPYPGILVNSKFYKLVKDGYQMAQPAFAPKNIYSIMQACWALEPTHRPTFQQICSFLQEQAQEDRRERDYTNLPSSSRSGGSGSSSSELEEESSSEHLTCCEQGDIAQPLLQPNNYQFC
The target is the same in experiment [13]. The settings on record: at 10 µM.
For experiment [14], the target named is Tyrosine-protein kinase Fyn (Homo sapiens) (UniProt P06241). As to conditions: at 1 µM.
Sequence of Tyrosine-protein kinase Fyn (Homo sapiens) (P06241 2-537 limits assumed): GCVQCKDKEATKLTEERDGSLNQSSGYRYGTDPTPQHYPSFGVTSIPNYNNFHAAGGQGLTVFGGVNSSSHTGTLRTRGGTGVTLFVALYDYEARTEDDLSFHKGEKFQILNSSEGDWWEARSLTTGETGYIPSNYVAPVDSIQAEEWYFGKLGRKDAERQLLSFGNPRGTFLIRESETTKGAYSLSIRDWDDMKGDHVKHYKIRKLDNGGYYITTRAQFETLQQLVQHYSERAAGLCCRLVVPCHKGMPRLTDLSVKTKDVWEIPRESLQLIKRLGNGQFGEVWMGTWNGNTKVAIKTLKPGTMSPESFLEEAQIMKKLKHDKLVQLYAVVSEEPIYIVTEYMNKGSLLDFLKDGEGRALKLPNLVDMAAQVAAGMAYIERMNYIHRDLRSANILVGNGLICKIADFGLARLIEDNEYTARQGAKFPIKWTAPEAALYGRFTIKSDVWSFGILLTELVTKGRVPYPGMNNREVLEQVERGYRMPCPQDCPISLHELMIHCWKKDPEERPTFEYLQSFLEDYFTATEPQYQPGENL
For experiment [15] the target is unchanged. The settings on record: at 10 µM.
Experiment [16] concerns the target T1, Mitogen-activated protein kinase kinase kinase kinase 2 (Homo sapiens) (UniProt Q12851).
T1 sequence (whole entry): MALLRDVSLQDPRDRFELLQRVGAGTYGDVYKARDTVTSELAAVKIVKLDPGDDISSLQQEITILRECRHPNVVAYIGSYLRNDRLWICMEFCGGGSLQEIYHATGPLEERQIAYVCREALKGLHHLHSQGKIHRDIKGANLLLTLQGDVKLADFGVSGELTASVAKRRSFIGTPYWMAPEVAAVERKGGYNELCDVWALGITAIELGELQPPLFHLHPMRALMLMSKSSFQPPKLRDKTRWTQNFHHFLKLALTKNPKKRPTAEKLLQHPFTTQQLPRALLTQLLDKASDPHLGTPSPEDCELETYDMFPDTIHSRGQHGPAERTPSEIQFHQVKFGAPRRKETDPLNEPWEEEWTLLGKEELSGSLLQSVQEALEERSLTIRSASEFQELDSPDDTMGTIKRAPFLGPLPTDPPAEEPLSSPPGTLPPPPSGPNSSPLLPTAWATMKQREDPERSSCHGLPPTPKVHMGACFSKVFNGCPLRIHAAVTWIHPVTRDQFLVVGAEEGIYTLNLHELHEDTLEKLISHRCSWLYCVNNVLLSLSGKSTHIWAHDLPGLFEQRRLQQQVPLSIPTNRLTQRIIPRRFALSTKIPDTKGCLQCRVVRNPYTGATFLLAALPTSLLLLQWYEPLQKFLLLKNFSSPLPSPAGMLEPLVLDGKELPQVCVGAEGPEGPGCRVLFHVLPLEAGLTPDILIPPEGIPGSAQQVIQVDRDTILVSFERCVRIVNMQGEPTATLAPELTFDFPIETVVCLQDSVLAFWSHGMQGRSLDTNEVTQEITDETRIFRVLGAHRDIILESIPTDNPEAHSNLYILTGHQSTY
The settings on record: at 10 µM.

For experiment [17], the target named is T2, Rhodopsin kinase GRK7 (Homo sapiens) (UniProt Q8WTQ7).
T2 sequence (whole entry): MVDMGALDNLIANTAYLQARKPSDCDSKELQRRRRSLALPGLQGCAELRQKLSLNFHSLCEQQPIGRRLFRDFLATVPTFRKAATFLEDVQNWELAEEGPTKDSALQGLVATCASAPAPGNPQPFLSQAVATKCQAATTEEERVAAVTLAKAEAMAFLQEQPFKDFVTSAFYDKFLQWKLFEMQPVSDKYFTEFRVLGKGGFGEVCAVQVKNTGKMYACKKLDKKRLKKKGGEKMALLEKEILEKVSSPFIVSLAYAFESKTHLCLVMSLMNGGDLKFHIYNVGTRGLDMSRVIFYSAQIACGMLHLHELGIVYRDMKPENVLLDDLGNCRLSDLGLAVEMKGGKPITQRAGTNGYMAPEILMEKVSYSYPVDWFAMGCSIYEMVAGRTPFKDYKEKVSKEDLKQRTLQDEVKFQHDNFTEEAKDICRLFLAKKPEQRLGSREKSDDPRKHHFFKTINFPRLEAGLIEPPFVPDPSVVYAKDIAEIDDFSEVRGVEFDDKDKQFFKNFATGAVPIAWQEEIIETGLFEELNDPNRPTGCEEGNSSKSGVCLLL
The settings on record: at 1 µM.

Experiment [18] has as its target T1, Mitogen-activated protein kinase kinase kinase kinase 2 (Homo sapiens). As to conditions: at 1 µM.
Experiment [19] concerns the target G protein-coupled receptor kinase 6 (Homo sapiens) (UniProt P43250). As to conditions: at 10 µM.
Experiment [20] deals with G protein-coupled receptor kinase 5 (Homo sapiens) (UniProt P34947). As to conditions: at 10 µM.

Sequence of Tyrosine-protein kinase Fes/Fps (Homo sapiens) (P07332 whole entry): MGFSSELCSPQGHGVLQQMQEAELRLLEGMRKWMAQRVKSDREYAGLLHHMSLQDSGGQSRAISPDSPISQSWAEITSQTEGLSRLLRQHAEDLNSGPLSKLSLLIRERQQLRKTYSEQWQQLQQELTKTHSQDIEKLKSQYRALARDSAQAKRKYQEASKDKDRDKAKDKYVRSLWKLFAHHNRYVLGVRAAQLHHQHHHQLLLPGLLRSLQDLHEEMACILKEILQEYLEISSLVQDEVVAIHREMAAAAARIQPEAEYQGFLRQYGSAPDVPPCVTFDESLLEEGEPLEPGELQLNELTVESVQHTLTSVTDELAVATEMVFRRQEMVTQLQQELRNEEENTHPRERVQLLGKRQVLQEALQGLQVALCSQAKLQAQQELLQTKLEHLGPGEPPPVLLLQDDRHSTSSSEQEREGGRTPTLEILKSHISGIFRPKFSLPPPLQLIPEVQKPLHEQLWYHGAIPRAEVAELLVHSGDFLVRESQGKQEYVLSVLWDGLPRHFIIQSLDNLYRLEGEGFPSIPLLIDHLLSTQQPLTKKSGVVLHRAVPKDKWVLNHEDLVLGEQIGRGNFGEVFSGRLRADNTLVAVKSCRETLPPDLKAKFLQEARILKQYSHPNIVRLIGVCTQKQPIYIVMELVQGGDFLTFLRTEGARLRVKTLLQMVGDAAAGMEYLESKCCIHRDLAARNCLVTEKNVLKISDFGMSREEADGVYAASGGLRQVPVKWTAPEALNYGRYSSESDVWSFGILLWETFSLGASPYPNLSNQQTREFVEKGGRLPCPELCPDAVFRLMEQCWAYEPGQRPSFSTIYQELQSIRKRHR
Sequence of Receptor-type tyrosine-protein kinase FLT3 (Homo sapiens) (P36888 whole entry): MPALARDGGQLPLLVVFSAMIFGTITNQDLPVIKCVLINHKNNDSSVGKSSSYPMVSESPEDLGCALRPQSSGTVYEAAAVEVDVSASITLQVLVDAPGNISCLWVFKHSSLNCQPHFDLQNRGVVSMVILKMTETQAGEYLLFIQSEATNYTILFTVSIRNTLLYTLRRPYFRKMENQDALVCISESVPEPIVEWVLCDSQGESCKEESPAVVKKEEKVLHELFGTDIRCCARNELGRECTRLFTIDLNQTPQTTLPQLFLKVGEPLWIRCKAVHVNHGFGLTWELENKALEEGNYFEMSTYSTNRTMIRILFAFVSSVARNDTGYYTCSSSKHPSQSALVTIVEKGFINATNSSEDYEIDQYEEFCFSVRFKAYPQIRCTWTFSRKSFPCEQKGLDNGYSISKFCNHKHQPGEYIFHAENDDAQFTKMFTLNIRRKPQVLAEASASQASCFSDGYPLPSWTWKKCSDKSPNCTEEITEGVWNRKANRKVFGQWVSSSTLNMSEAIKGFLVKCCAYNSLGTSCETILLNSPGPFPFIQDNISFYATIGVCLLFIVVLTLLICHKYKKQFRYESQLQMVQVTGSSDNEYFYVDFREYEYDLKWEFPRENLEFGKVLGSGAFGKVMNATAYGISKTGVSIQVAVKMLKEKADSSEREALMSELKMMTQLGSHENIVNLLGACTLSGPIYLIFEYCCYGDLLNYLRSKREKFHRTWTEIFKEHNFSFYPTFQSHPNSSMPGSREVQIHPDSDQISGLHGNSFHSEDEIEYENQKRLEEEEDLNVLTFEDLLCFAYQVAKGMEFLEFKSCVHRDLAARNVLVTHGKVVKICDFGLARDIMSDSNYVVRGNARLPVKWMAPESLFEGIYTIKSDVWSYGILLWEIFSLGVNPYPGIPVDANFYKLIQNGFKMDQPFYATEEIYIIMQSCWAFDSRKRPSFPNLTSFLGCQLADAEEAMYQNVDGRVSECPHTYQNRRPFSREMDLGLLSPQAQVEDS

For `COc1cc2ncnc(Nc3cccc(Cl)c3)c2cc1OC`, the residual activity in experiment [1] came out at 105%; in experiment [2] it was 119%; in experiment [3], 86%; in experiment [4], 52%; in experiment [5], 12%; in [6], 60%. For the same compound, the residual activity in experiment [7] was 16%; in experiment [8] it was 111%; in experiment [9], 52%; in [10] it was 47%; in [11], 6%; in experiment [12] it was 88%. Also, the residual activity in experiment [13] was 38%; in [14] it was 41%; in experiment [15], 6%; in experiment [16] it was 50%; in [17], 106%.
Take `Oc1cccc(-c2nc(N3CCOCC3)c3oc4ncccc4c3n2)c1`: the residual activity came out at 99% in experiment [1]; 137% in [2]; 118% in experiment [4]; 97% in [5]; 91% in [6]; 80% in experiment [7]. The residual activity turned out to be 89% in experiment [8]; 72% in experiment [9]; 78% in experiment [12]; 80% in experiment [13]; 82% in experiment [14]; 88% in [15]. Further, the residual activity in experiment [16] was 85%; in experiment [17], 93%.
Regarding `COc1ccc(-c2cnc3c(-c4ccsc4)cnn3c2)cc1`, the residual activity worked out at 98% in [1]; 82% in experiment [3]; 33% in [6]; 48% in experiment [7]; 53% in [8]; 19% in experiment [9]. Further, the residual activity is 21% in experiment [10]; 7% in [11]; 28% in experiment [12]; 5% in experiment [13]; 98% in experiment [14]; 84% in experiment [15]. For the same compound, the residual activity in experiment [18] stood at 96%; in experiment [16], 83%; in [19], 88%.
With `CCCCc1c(-c2ccc(OC)cc2)[nH]c2nccnc12`, the residual activity came out at 91% in experiment [1]; 34% in experiment [2]; 51% in experiment [3]; 61% in experiment [4]; 78% in [5]; 44% in [6]. In addition, the residual activity in experiment [7] turned out to be 32%; in [8], 27%; in [9], 30%; in [10], 6%; in [11], 3%; in experiment [12], 14%. The residual activity stood at 8% in experiment [13]; 40% in experiment [14]; 37% in experiment [15]; 22% in [18]; 32% in [16]; 77% in experiment [17].
Turning to `O=c1cc(N2CCOCC2)oc2c1ccc1ccccc12`, the residual activity is 96% in experiment [1]; 98% in experiment [3]; 107% in experiment [4]; 94% in experiment [5]; 98% in [6]; 95% in experiment [7]. Moreover, the residual activity in experiment [8] turned out to be 101%; in [9], 97%; in [10], 94%; in experiment [11], 92%; in experiment [12], 111%; in experiment [13], 102%. In addition, the residual activity turned out to be 83% in experiment [14]; 102% in experiment [15]; 91% in experiment [18]; 86% in experiment [16]; 96% in experiment [20]; 92% in experiment [19]. Further, in [17], the residual activity came out at 98%.
In the case of `NC(=O)Nc1sc(-c2ccc(F)cc2)cc1C(N)=O`, the residual activity in experiment [1] was found to be 50%; in experiment [2], 78%; in experiment [3], 24%; in [4] it was 28%; in experiment [5] it was 4%; in experiment [6], 17%. Moreover, the residual activity was 2% in experiment [7]; 22% in experiment [8]; 3% in [9]; 4% in [10]; 0% in experiment [11]; 11% in experiment [12]. Moreover, the residual activity in experiment [13] was found to be 2%; in [14] it was 24%; in experiment [15], 5%; in [18] it was 25%; in [16], 5%; in [20] it was 82%. For the same compound, the results for the residual activity in experiment [19] and in [17] were 74% and 67%, respectively.
As for `N#C/C(=C1/Nc2ccccc2S1)c1ccnc(NCCc2cccnc2)n1`, the residual activity in [1] is 60%; in experiment [2] it was 96%; in experiment [3], 73%; in experiment [4] it was 81%; in experiment [5], 44%; in experiment [6], 78%. Moreover, the residual activity in experiment [7] was 33%; in experiment [10], 68%; in [11], 22%; in experiment [12], 70%; in experiment [13], 31%; in [18], 79%. The residual activity in experiment [16] turned out to be 18%.

The values are drawn from ChEMBL document CHEMBL2218924, “A broad activity screen in support of a chemogenomic map for kinase signalling research and drug discovery” (Biochem J, 2013).
